Screening results as filed in PubChem.
Most compounds without a hit are left out; they make up all but 2.8% or so of the library.
FGF22 binding-1 – FGF22 (human) thermal shift binding; Q9HCT0; recombinant FGF22 thermal shift, SYPRO orange fluorescence; percent of sucrose octasulfate shift, DMSO zero; activity (Tm shift, normalised), % at 9.99 µM; 340,000 tested, 1.5% active; AID 651658;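 active = mean Tm shift, scaled 0 neutral to 100 positive control, at about 1.3% or above, every replicate too, limit read from the data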
dFosB activator – activators of mouse delta FosB homodimer. P13346. purified delta FosB, TAMRA-CDK5 oligo fluorescence polarization; percent of positive-control signal above neutral wells. activation, % at 25 µM. 340,000 tested, 0.99% active;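 active = mean activation above about 17%, with every replicate also reaching it, limit read from the data, passing the limit was not always enough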
PglD inh – inhibitors of Campylobacter jejuni PglD acetyltransferase | purified PglD enzyme, DTNB colorimetric CoA detection | inhibition, % at 12.5 µM | 360,000 tested, 0.098% active; in the data active = inhibition above about 16%, passing the limit was not always enough
PvdQ inh – P. aeruginosa PvdQ acylase inhibition | purified PvdQ acylase, fluorescence plate reader | inhibition, % at 10 µM | 340,000 tested, 0.063% active | AID 488965; in the data active = inhibition above about 30%, passing the limit was not always enough;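 also: 0% = vehicle neutral wells and 100% = reference inhibitor wells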
CDK5 p35 inh – inhibitors of human CDK5/p35 kinase | Q00535+Q15078 | Recombinant CDK5/p35, ADP-Glo luminescence, 60 min | inhibition, % at 10 µM | 330,000 tested, 0.01% active | AID 488839;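 active = highest replicate inhibition of at least 50% and at least 75% of replicates reaching 50%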;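 also: plate controls were DMSO neutral control for no effect and GW8510 at 10 µM for full effect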
Target sequence (Q00535 whole entry, looked up): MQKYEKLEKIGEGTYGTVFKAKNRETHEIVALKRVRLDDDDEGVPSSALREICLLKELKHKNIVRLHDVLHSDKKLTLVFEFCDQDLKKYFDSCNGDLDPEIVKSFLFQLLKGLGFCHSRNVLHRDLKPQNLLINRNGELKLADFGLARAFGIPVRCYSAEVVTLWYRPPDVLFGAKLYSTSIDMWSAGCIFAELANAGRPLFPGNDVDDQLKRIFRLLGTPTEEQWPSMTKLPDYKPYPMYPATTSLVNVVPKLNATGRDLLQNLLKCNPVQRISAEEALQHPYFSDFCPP
Target sequence (Q15078 whole entry, looked up): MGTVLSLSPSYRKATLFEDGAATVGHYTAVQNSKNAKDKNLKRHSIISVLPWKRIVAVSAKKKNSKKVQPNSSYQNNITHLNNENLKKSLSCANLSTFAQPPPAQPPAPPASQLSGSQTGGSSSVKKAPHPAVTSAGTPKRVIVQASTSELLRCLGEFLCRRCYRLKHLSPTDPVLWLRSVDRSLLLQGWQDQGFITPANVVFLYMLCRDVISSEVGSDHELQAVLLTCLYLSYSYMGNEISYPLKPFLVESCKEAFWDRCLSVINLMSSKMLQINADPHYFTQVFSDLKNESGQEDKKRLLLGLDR
SIRT5 inh – sirtuin-5 (human) deacylase inhibition; inhibition, % at 15 µM; AID 652115; Purified SirT5, succinyl-peptide AMC, trypsin-coupled fluorescence; 330,000 tested, 1.1% active; in the data active = inhibition above about 15%
FGF22 binding-2 – binders of human FGF22 by thermal shift; shares compounds with FGF22 binding-1; recombinant FGF22 thermal shift, SYPRO orange fluorescence; thermal shift activity, °C (ΔTm) at 38 µM; 1,000 tested, 2% active; AID 720646;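 active = fitted rise in melting shift crosses a set limit at or below the top valid dose tested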
SYPRO no-protein – counter-screen for FGF22 binders: compound-only thermal shift, no protein. shares compounds with FGF22 binding-1. compound-only SYPRO orange thermal shift counter-screen. AC50, µM (titrated, usually from 38 µM). 1,000 tested, 2% active. AID 743019;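 active = rising signal whose fitted curve reaches the 0.54 level within the top valid dose, showing a melting point, actives reach about 13 µM in these data; inactive = the rest, including activity in the opposite direction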; also: value is where the raw curve crosses a fixed level and not half-maximal
An asterisk follows results filed as active; i = inactive; ? = inconclusive; · = no result shown; [ ] = dose if it differs, or a comment.

SMILES | FGF22 binding-1 | dFosB activator | PglD inh | PvdQ inh | CDK5 p35 inh | SIRT5 inh | FGF22 binding-2 | SYPRO no-protein
Cc1nc2ccc(NC(=O)c3cc([N+](=O)[O-])cc([N+](=O)[O-])c3Cl)cc2s1 | 2.1* | -2.5 | -3.4 | 1.1 | 1.6 | 0.5 | 0.234 | i
Cc1ccc(-n2nnnc2SCC(=O)NC(=O)Nc2ccc3c(c2)OCCO3)cc1 | 0.1 | ? | · | -10.0 | -1.6 | -4.4 | · | ·
CCOC(=O)N1CCN(C(=O)CCCCCn2c(=S)[nH]c3ccsc3c2=O)CC1 | 1.4* | -14.4 | · | -22.0 | 1.1 | -2.5 | -0.141 | i
O=C(NC[C@H]1CC[C@H]2[C@H](CN2Cc2ccccc2F)O1)C1CCCCC1 | · | · | · | · | · | -5.3 | · | ·
C[C@H]1CN([C@@H](C)CO)S(=O)(=O)c2ccc(C#Cc3ccccc3F)cc2O[C@H]1CN(C)C(=O)Cc1cccnc1 | 5.9* | · | 2.7 | · | · | 10.7 | 0.09[42 µM] | i
Cc1ccc(S(=O)(=O)Nc2ccc3c(c2)C(=O)N([C@H](C)CO)C[C@H](C)[C@@H](CN(C)S(=O)(=O)c2ccc(F)cc2)OCCCC[C@H](C)O3)cc1 | -0.3 | · | -2.1 | · | · | 0.5 | · | ·
O=C(COC(=O)CCCOc1ccc(Cl)cc1Cl)NCc1ccccc1 | 32.0* | -15.0 | -0.2 | -19.9 | -1.2 | -3.7 | 0.278 | i
O=C(C[C@H]1C[C@@H]2c3cc(NC(=O)NC4CCCC4)ccc3O[C@@H]2[C@H](CO)O1)NCc1ccc2c(c1)OCO2 | 1.9* | · | -1.2 | · | · | 0.9 | -0.076 | i
Cc1c2c(n3c(nc4ccccc43)c1C#N)N(CCN(C)C)CC2 | 1.4* | 12.6 | · | -36.0 | -0.6 | -41.5 | 0.03 | i
C/C(N)=C(/C#N)C(=O)CSc1nnc(Nc2ccccc2C)s1 | · | -3.0 | · | -22.9 | -0.3 | · | · | ·
CO[C@H]1CN(C)C(=O)c2cc(NC(=O)C3CC3)ccc2OC[C@H](C)N(Cc2cccc(F)c2)C[C@H]1C | 0.1 | · | -0.2 | · | · | 4.8 | · | ·
O=C(NC1CCCCC1)c1cc(-c2cccc(Cl)c2)on1 | 3.9* | -2.0 | -2.3 | -12.5 | -2.0 | -3.9 | 0.069 | i
CC(C)n1c(=O)c2ccccc2n1Cc1cn(-c2ccc(Cl)cc2)nn1 | 2.6* | · | 4.1 | · | · | -8.8 | 0.387 | i
COc1ccccc1NS(=O)(=O)c1cc(C(=O)Nc2ccc(S(=O)(=O)Nc3onc(C)c3C)cc2)ccc1C | 1.8* | -3.8 | 4.1 | -20.8 | -0.5 | 1.6 | 0.23 | i
COc1ccc(CN(C)C[C@H]2Oc3ccc(NC(=O)Cc4cn(C)c5ccccc45)cc3C(=O)N([C@@H](C)CO)C[C@H]2C)cc1 | 0.0 | · | -1.1 | · | · | 1.5 | · | ·
C[C@H]1CN([C@@H](C)CO)C(=O)c2cc(NS(=O)(=O)c3ccc(Cl)cc3)ccc2O[C@@H]1CN(C)C(=O)Nc1ccc2c(c1)OCO2 | 2.5* | · | 2.0 | · | · | 3.5 | 0.114[42 µM] | i
c1ccc(NCc2ccccn2)cc1 | 1.4* | -0.7 | · | 5.9 | 0.9 | -8.1 | 0.227 | i
Cc1c(C(=O)Nc2ccc(N3CCOCC3)cc2)cccc1[N+](=O)[O-] | 0.0 | -7.7 | · | -6.7 | -0.6 | 0.1 | · | ·
Cc1ccc2c(c1)C1CN(C)CCC1N2S(=O)(=O)c1ccc(C(C)C)cc1 (configuration not stated) | 14.3* | -4.5 | 5.3 | -7.1 | -1.1 | 6.8 | -0.02 | i
O=C(CCNC(=O)c1ccccc1Cl)Nc1nc2ccc(F)cc2s1 | 2.7* | -12.3 | · | -26.1 | -0.2 | -3.7 | 0.035 | i
Cc1noc(C)c1NC(=O)Nc1ccc2c(c1)C(=O)N([C@@H](C)CO)C[C@@H](C)[C@@H](CN(C)Cc1ccc(C(F)(F)F)cc1)OCCCC[C@H](C)O2 | 0.3 | · | 4.3 | · | · | 5.6 | · | ·
Fc1ccccc1Nc1n[nH]c(=S)s1 | 1.6* | -3.1 | · | 7.3 | 2.7 | 2.1 | -0.106 | i
O=C(O)/C=C/c1cccc(NC(=O)Nc2ccc([N+](=O)[O-])cc2)c1 | 1.6* | -0.4 | 2.0 | 21.8 | -0.2 | -11.7 | 0.077 | i
COc1cc(NS(=O)(=O)c2ccc(NS(=O)(=O)c3ccc(C)cc3)cc2)nc(OC)n1 | 3.1* | -2.9 | -3.1 | -6.2 | -1.5 | -26.9 | -0.025 | i
CCc1ccc(C(=O)NNC(=O)c2cccc(N3C(=O)CCC3=O)c2)cc1 | 18.8* | -0.7 | · | -4.6 | 1.4 | -2.7 | 0.106 | i
SMILES | FGF22 binding-1 | dFosB activator | PglD inh | PvdQ inh | CDK5 p35 inh | SIRT5 inh | FGF22 binding-2 | SYPRO no-protein
Cc1nc2ccc(Br)cc2c(-c2ccccc2)c1C(=O)O | 29.3* | 0.0 | · | -11.6 | 0.2 | -0.9 | 0.106 | i
C[C@@H]1CN([C@@H](C)CO)C(=O)c2cc(NC(=O)C3CC3)ccc2O[C@@H]1CN(C)C(=O)Nc1ccc2c(c1)OCO2 | 2.4* | · | 4.9 | · | · | 2.2 | -0.004[42 µM] | i
Cc1noc(NC(=O)c2cccc(Cl)c2Cl)c1C#N | 1.3* | -5.8 | · | -2.5 | 0.0 | 2.5 | -0.104 | i
Cc1cc(C)cc(NC(=O)Nc2ccc3c(c2)C(=O)N(C)[C@@H]2CC[C@@H](CC(=O)O)O[C@@H]2CO3)c1 | 0.3 | · | 2.5 | · | · | · | · | ·
CCN(CCn1cccn1)C(=O)CCc1nnc(Cc2c[nH]c3ccccc23)o1 | 12.3* | 0.4 | · | -7.0 | -2.1 | -4.5 | 0.234 | i
COc1ccc2c3c(n(C)c2c1)[C@@H](CO)N(Cc1ccccc1OC)CC31CCN(C)CC1 | 0.0 | · | · | · | · | · | · | ·
O=C(c1cccs1)N1CCN=C1SCc1ccc(Cl)cc1 | 0.0 | -7.9 | · | 6.8 | 3.1 | -1.7 | · | ·
COc1ccc(Nc2c3c(nc4ccccc24)CCC3)cc1 | -0.1 | 5.0 | 5.7 | 8.2 | 0.0 | 5.9 | · | ·
CC(C)(C)NC(=O)NC(=O)CN1CCN(Cc2ccccc2)CC1 | 0.1 | -6.9 | · | -3.1 | 0.3 | 0.3 | · | ·
O=C(O)C1CSC(c2ccc3c(c2)OCO3)N1 (configuration not stated) | 2.7* | -6.5 | 4.4 | -4.5 | 0.9 | 6.9 | 0.108 | i
C=CCC(=O)N1CCCC(CNC(=O)c2ccc(-c3ccccc3)cc2)C1 (configuration not stated) | -0.2 | -6.3 | 2.7 | -14.5 | -1.8 | -1.0 | · | ·
COc1cccc(CN(C)CCCn2ccc(NC(=O)OCc3ccccc3)nc2=O)c1 | 0.0 | -13.8 | -1.1 | -10.0 | 0.1 | -0.9 | · | ·
C[C@H](CO)N1C[C@H](C)[C@@H](CN(C)S(=O)(=O)c2cccs2)OCCCC[C@H](C)Oc2ccc(NS(=O)(=O)c3ccc(Cl)cc3)cc2C1=O | -0.7 | · | 0.1 | · | · | -0.8 | · | ·
O=C(N/N=C/c1ccc[nH]1)c1cc2ccccc2cc1O | 1.8* | 0.1 | -1.1 | -3.3 | -1.1 | 4.8 | 0.084 | i
